The record followed here is PubChem BioAssay (NCI).

Common to all, as to assay: NCI-60 one-dose screen, 48 h (100 = growth as untreated, 0 = no growth, -100 = all killed)
Common to all, as to details: 10 µM unless noted

The test system of assay [1] is HCT-15 colon.
Assay [2] deals with HT29 colon.
Assay [3] relates to SNB-75 CNS.
Assay [4] relates to SNB-19 CNS.
In assay [5] the test system is U251 CNS.
For assay [6], the system named is PC-3 prostate.
In assay [7] the test system is SK-MEL-5 melanoma.
Assay [8] concerns UACC-62 melanoma.
Assay [9] concerns LOX IMVI melanoma.
In assay [10] the test system is SK-MEL-28 melanoma.

About 83,000 compounds went through this panel and 20% of them were active in at least one assay; those are over-represented in the sample as a whole.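 Values shown are percent growth following 48 h exposure of cells in 96-well plates to a single concentration of compound; below 10 was considered active.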 Values without a mark were called inactive. Calls of active or inactive are those of the source.

On to `COc1cc(CN(c2ccc(Cl)cc2)C2OC(=O)c3ccccc32)cc(OC)c1OC` (stereo not given), for which the growth in assay [1] is 38.2%; in [2], 17.9%; in assay [3] it was 68.6%; in [4], 74.1%; in assay [5] it was 36%; in assay [6], 62.6%. Further, the growth in assay [7] is 73%; in [8] it was 45.6%; in assay [9], 44.9%; in assay [10], 67.3%.

For the molecule `COc1cc(-c2nc3ccccc3s2)ccc1OCc1nc2n(n1)S(=O)(=O)c1ccccc1N2c1ccccc1`, the growth in [1] was 99.2%; in assay [2] it was 104%; in assay [3], 103%; in assay [4], 105%; in assay [5], 98.1%; in [6], 96.7%. For the same molecule, the growth is 84.2% in assay [7], 97.8% in assay [8], 93.2% in [9] and 110% in assay [10].

In the case of `CCN(CC)c1ccc(C2CC(c3cc(OC)c(OC)c(OC)c3)=NN2)cc1` (stereo not given), the growth in assay [1] is 36.1%; in assay [2] it was -3.21% (active); in assay [3], 18.7%; in [4] it was 14%; in assay [5], 33%; in [6], 26.3%. Also, the growth was -26.4% (active) in [7], 48.5% in assay [8], 40.5% in assay [9] and 64.8% in assay [10].

As to `CC1(C)N=C(N)N=C(N)N1c1cccc(CCCCc2ccccc2)c1`, the growth in assay [1] was 37.1%; in assay [2] it was -5.08% (active); in assay [3] it was -5.66% (active); in assay [4], 17.2%; in assay [5], 11.5%; in assay [6] it was -30% (active). Further, the growth in [7] is -96.7% (active); in assay [8], -9.07% (active); in assay [9], 13.2%; in assay [10] it was 42.6%.

Turning to `Cc1ccc(N(CC2=NCCN2)c2cccc(O)c2)cc1`, the growth in [1] was 102%; in [2], 107%; in assay [3], 84.9%; in assay [4], 103%; in assay [5], 88.8%; in assay [6], 92.1%. Further, the growth in [7] was 99.2%; in assay [8] it was 105%; in [9] it was 95%; in assay [10], 108%.

In the case of `Nc1nc(Cl)cc(NCc2ccc(CNc3cc(Cl)nc(N)n3)cc2)n1`, the growth was 100% in [1]; 110% in assay [2]; 78.3% in assay [3]; 100% in assay [4]; 98.6% in assay [5]; 109% in assay [6]. Also, the growth was 58.4% in assay [7], 98.3% in [8], 79.5% in [9] and 120% in assay [10].

Turning to `N#CC1=C(N)Oc2c(ccc3ccccc23)C1c1cc(=O)oc2ccc(Cl)cc12` (stereo not given), the growth is 25.8% in assay [1]; 6.85% (active) in assay [2]; 20.2% in assay [3]; 33.4% in [4]; 24.4% in assay [5]; 18.2% in assay [6]. In addition, the growth is 28.3% in assay [7], 36.5% in assay [8], 42% in [9] and 62.9% in [10].

On to `O=c1c2ccccc2sc2c(N3CCCC3)nc3ccccc3c12`, for which the growth was 94% in assay [1]; 92.3% in assay [2]; 86.6% in assay [3]; 95.9% in assay [4]; 98.5% in [5]; 83.4% in assay [6]. Besides, the growth is 92.6% in assay [7], 79% in assay [8], 85.9% in [9] and 120% in [10].

With `CC12CCC3C(CCC4CC(O)CCC43C)C1C/C(=C/O)C(=O)O2` (stereo not given), the growth in assay [1] was 106%; in assay [2], 102%; in assay [3] it was 110%; in assay [4] it was 101%; in [5] it was 104%; in assay [6] it was 97.8%. The growth is 92.9% in [7], 100% in assay [8], 101% in [9] and 112% in assay [10].

Consider `CC(CCC(=O)O)[C@H]1CCC2C3C(=O)C[C@@H]4CC(=O)CC[C@]4(C)C3CC(=O)[C@@]21C` (stereo not given in full), for which the growth in [1] was 105%; in assay [2] it was 117%; in assay [3], 110%; in assay [4], 101%; in assay [5], 95%; in assay [6], 92.8%. Moreover, the growth in assay [7] was 105%; in assay [8] it was 93.2%; in [9], 92.5%; in assay [10], 119%.

Take `O=C(/C=C/c1ccccc1)Oc1ccc(/C=C/c2cc(OC(=O)/C=C/c3ccccc3)cc(OC(=O)/C=C/c3ccccc3)c2)cc1`: the growth is 103% in assay [1]; 90.1% in assay [2]; 80.5% in [3]; 96.2% in assay [4]; 94.9% in assay [5]; 87.5% in assay [6]. In addition, the growth was 107% in [7], 103% in [8], 98.4% in [9] and 107% in [10].

`Cc1nccc2c3ccc(OCc4cn(Cc5ccc(Br)cc5)nn4)cc3n(CCCc3ccccc3)c12`: the growth in assay [1] is 92.8%; in assay [2], 80.7%; in assay [3] it was 42.3%; in assay [4] it was 47.3%; in assay [5] it was 82.3%; in assay [6], 77.9%. In addition, the growth in [7] was 81.1%; in [8], 82.1%; in assay [9], 93.3%; in assay [10], 99.4%.

For the molecule `COc1ccc(Cl)cc1NC(=O)c1cc2c([nH]1)-c1nc(NC(=O)C(C)(C)C)sc1CC2`, the growth in assay [1] was 49.1%; in [2], 59.1%; in assay [3], 50.5%; in assay [4], 44%; in [5], 9.52% (active); in [6], 61.4%. Moreover, the growth is 55.5% in assay [7], 81.2% in assay [8], 53.4% in [9] and 94.2% in assay [10].

As for `C=C1C(=O)O[C@H]2[C@H]1CC/C(COC(=O)OC/C1=C/CC[C@@]3(C)O[C@H]3[C@H]3OC(=O)[C@@H](CN(C)C)[C@@H]3CC1)=C\CC[C@@]1(C)O[C@@H]21`, the growth in [1] was 1.8% (active); in assay [2], -8% (active); in assay [3], 91%; in assay [4], 80.3%; in assay [5] it was 60.6%; in assay [6], 72.7%. The growth in assay [7] was 46.9%; in assay [8] it was -28.1% (active); in assay [9], -72.3% (active); in assay [10], -18.3% (active).
